In the library only some 2.2% were active in any assay of this set; here they are far more common.
MEKK2wt PB1 HTS: raises or lowers MEK5 binding to wildtype human MEKK2 PB1 domain. Q9Y2U5. bead flow cytometry, Alexa488-MEK5 binding to MEKK2 WT; actives lie on both sides. binding response (% of control), % at 10 µM. hit rate 1.1% among 290,000; in the data active means binding response below about 67% or above about 130%
MEKK3 PB1 HTS: modulators (inhibitors or enhancers) of MEK5 binding to human MEKK3 PB1 domain; bead-based flow cytometry, Alexa488-MEK5 binding to MEKK3; actives lie on both sides; 0 = blocked by unlabeled MEK5, 100 = vehicle; binding response (% of control), % at 10 µM; hit rate 1.4% among 290,000; AID 1529;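 active means binding response more than 3 SD above or below the average of its plate-row segment, actives on both sides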;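 further: Alexa488 bead fluorescence after subtracting the streptavidin-only scavenger bead signal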
VLA-4 inh: inhibition in a human VLA-4 binding assay. P13612. VLA-4 expressing cells, ligand binding flow cytometry. inhibition, % (about 7 µM as worked out from the volumes in the protocol). hit rate 0.2% among 330,000; in the data active means inhibition above about 50%
Target sequence (P13612 whole entry, looked up): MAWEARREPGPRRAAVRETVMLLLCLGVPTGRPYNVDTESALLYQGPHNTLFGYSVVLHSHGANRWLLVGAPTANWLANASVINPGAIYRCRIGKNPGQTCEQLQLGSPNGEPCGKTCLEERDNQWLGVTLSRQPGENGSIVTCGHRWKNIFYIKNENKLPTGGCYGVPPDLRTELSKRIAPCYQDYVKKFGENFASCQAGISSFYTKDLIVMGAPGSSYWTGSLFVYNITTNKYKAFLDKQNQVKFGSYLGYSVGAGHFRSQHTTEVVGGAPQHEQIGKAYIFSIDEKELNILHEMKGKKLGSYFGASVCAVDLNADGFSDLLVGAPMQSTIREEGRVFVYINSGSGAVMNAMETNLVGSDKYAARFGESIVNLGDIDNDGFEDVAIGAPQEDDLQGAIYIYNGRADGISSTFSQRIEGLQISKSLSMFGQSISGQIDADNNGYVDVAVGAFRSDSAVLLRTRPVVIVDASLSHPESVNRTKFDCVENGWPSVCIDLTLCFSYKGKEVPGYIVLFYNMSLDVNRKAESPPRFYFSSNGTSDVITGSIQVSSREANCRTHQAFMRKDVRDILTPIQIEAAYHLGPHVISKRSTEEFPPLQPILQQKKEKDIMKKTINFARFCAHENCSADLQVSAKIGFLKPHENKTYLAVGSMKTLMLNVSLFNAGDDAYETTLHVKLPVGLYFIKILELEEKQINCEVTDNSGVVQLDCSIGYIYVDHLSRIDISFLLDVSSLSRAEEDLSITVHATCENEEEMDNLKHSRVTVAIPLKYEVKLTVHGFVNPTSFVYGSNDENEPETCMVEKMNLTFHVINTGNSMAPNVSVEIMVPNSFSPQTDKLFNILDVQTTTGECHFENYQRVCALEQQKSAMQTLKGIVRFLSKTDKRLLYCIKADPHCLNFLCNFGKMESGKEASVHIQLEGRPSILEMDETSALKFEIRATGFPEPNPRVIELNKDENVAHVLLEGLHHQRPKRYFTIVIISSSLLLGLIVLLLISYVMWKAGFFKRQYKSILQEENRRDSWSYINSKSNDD
MEKK2 mut-MEK5: signal of MEK5 binding to mutant human MEKK2 PB1 domain; bead flow cytometry, Alexa488-MEK5 binding to MEKK2 mutant; percent response, % at 10 µM; hit rate 0.35% among 290,000; AID 1530; in the data active means percent response above about 24%, passing the limit was not always enough
MEKK2wt confirm: raises or lowers MEK5 binding to wildtype human MEKK2, retest; shares compounds with MEKK3 PB1 HTS; bead flow cytometry, Alexa488-MEK5 binding to MEKK2 WT; actives lie on both sides; binding response (% of control), % at 10 µM; hit rate 2.4% among 5,900; in the data active means binding response below about 16% or above about 210%; inactive means in between
MEKK2mut-MEK5: signal of MEK5 binding to mutant human MEKK2, retest | hit rate 2% among 5,900 | AID 1893 | percent response, % at 10 µM | shares compounds with MEKK3 PB1 HTS | bead flow cytometry, Alexa488-MEK5 binding to MEKK2 mutant; in the data active means percent response mostly above about 71%, no sharp cut-off; inactive means mostly below about 38%;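 further: higher means compound restores mutant binding toward wildtype level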
MEKK3-MEK5 inh: MEKK3-MEK5 PB1 inhibition, single concentration confirmation; shares compounds with MEKK3 PB1 HTS; bead flow cytometry, Alexa488-MEK5 binding to MEKK3; active compounds read low; binding response (% of control), % at 10 µM; hit rate 1.8% among 5,900;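 active means binding response below 72% of control, or above a set upper limit, though filed actives all read lower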;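 further: 100% = DMSO only wells and 0% = binding blocked by excess unlabeled MEK5; lower values mean stronger disruption of MEK5 binding to MEKK3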
* hit, by the source's call; [ ] = remark or other dose.

How did CN(C)CCCN(C(=O)COc1ccc(Cl)cc1)c1nc2ccc(F)cc2s1 do in these assays?
MEKK2wt PB1 HTS: 122; MEKK3 PB1 HTS: 103; VLA-4 inh: -4; MEKK2 mut-MEK5: 2

How did COc1ccc(CNC(=O)c2c(N)n(CCCN3CCOCC3)c3nc4ccccc4nc23)cc1 do in these assays?
MEKK2wt PB1 HTS: 154*; MEKK3 PB1 HTS: 95; VLA-4 inh: 21; MEKK2 mut-MEK5: 39; MEKK2wt confirm: 149; MEKK2mut-MEK5: 39; MEKK3-MEK5 inh: 110

Results for C[C@@H](O)C1NC(=O)[C@H](CCCCN)NC(=O)c2cc([N+](=O)[O-])cc(F)c2NCCCC[C@@H](C(N)=O)NC1=O (some centres not stated) ?
MEKK2wt PB1 HTS: 141*; MEKK3 PB1 HTS: 108; VLA-4 inh: 33; MEKK2 mut-MEK5: 14; MEKK2wt confirm: 143; MEKK2mut-MEK5: 22; MEKK3-MEK5 inh: 102

Results for COc1ccc(OC)c(-n2c(=O)c3ccccc3c3ccccc3c2=O)c1 ?
MEKK2wt PB1 HTS: 99; MEKK3 PB1 HTS: 72*[inhibitor]; VLA-4 inh: 17; MEKK2 mut-MEK5: 0; MEKK2wt confirm: 98; MEKK2mut-MEK5: 1; MEKK3-MEK5 inh: 98

Results for CCOc1ccccc1C(=O)NC(C(=O)Nc1cccc(S(N)(=O)=O)c1)C(C)C (configuration not stated) ?
MEKK2wt PB1 HTS: 96; MEKK3 PB1 HTS: 94; VLA-4 inh: 0; MEKK2 mut-MEK5: -8

What do the screens show for `Cc1ccccc1OCC(=O)OC(C)CN1CCN(C)CC1` (configuration not stated)?
MEKK2wt PB1 HTS: 73; MEKK3 PB1 HTS: 69*[inhibitor]; VLA-4 inh: -2; MEKK2 mut-MEK5: -37; MEKK2wt confirm: 111; MEKK2mut-MEK5: 10; MEKK3-MEK5 inh: 107

Results for O=C(CSc1nnc(COc2ccccc2)n1Cc1ccco1)c1ccc(F)cc1 ?
MEKK2wt PB1 HTS: 102; MEKK3 PB1 HTS: 103; VLA-4 inh: 15; MEKK2 mut-MEK5: 2

What do the screens show for `O=C(Cc1ccc2c(c1)CCCC2)Nc1ccccc1Br`?
MEKK2wt PB1 HTS: 58; MEKK3 PB1 HTS: 43*[inhibitor]; VLA-4 inh: 4; MEKK2 mut-MEK5: -25; MEKK2wt confirm: 108; MEKK2mut-MEK5: 6; MEKK3-MEK5 inh: 106

Results for COc1ccc(CNc2nc(-c3cccnc3)nn2C(=O)CC(C)C)cc1 ?
MEKK2wt PB1 HTS: 107; MEKK3 PB1 HTS: 102; VLA-4 inh: -3; MEKK2 mut-MEK5: 5

How did Fc1ccc(-[n+]2nc(Nc3ccccc3)sc2-c2c3ccccc3cc3ccccc23)cc1 do in these assays?
MEKK2wt PB1 HTS: 133; MEKK3 PB1 HTS: 105; VLA-4 inh: 4; MEKK2 mut-MEK5: 31*; MEKK2wt confirm: 172; MEKK2mut-MEK5: 50; MEKK3-MEK5 inh: 105

Results for O=C(CC1C(=O)NCCN1CCCc1ccccc1)NCCc1ccccc1Cl (configuration not stated) ?
MEKK2wt PB1 HTS: 126; MEKK3 PB1 HTS: 102; VLA-4 inh: -3; MEKK2 mut-MEK5: 31*; MEKK2wt confirm: 146; MEKK2mut-MEK5: 21; MEKK3-MEK5 inh: 103

Results for COc1ccc(OCC(=O)Nc2ccccc2O)cc1 ?
MEKK2wt PB1 HTS: 84; MEKK3 PB1 HTS: 80; VLA-4 inh: 1; MEKK2 mut-MEK5: -8

Results for CN1CC(C(=O)Nc2ccc(F)c(Cl)c2)CC1=O (configuration not stated) ?
MEKK2wt PB1 HTS: 107; MEKK3 PB1 HTS: 98; VLA-4 inh: -10; MEKK2 mut-MEK5: 5

What do the screens show for `CCCCN(C)C(=O)C1CCN(Cc2cccnc2)CC1`?
MEKK2wt PB1 HTS: 118; MEKK3 PB1 HTS: 112; VLA-4 inh: 7; MEKK2 mut-MEK5: 27*; MEKK2wt confirm: 96; MEKK2mut-MEK5: -5; MEKK3-MEK5 inh: 102

What do the screens show for `CCOC(=O)c1c(NC(=O)COC(=O)Cn2cnc3c2c(=O)n(C)c(=O)n3C)sc(C)c1CC`?
VLA-4 inh: -13

Results for CCn1c(Cc2ccccc2)nnc1SCC(=O)Nc1ccc(OC)cc1 ?
MEKK2wt PB1 HTS: 56; MEKK3 PB1 HTS: 44*[inhibitor]; VLA-4 inh: 3; MEKK2 mut-MEK5: 3; MEKK2wt confirm: 106; MEKK2mut-MEK5: 5; MEKK3-MEK5 inh: 103

Results for O=C(O)C1Nc2c(C(=O)N3CCOCC3)cccc2C2C=CCC12 (configuration not stated) ?
MEKK2wt PB1 HTS: 98; MEKK3 PB1 HTS: 97; VLA-4 inh: -2; MEKK2 mut-MEK5: -4

How did CCN(C[C@H]1N[C@@](Cc2ccccc2)(C(=O)OC)[C@H]2C(=O)N(C)C(=O)[C@@H]12)C(=O)Nc1ccc(C)cc1 do in these assays?
VLA-4 inh: 3

How did COc1ccccc1CNC(=O)CN(c1cccc([N+](=O)[O-])c1)S(C)(=O)=O do in these assays?
MEKK2wt PB1 HTS: -2.0*[inhibitor]; MEKK3 PB1 HTS: 1.0*[inhibitor]; VLA-4 inh: -5; MEKK2 mut-MEK5: -22; MEKK2wt confirm: 96; MEKK2mut-MEK5: -11; MEKK3-MEK5 inh: 97

What do the screens show for `Cc1ccc(N=Nc2cc(C)ccc2O)c(C)c1`?
MEKK2wt PB1 HTS: 8.0*[inhibitor]; MEKK3 PB1 HTS: 5.0*[inhibitor]; VLA-4 inh: -8; MEKK2 mut-MEK5: -42; MEKK2wt confirm: 105; MEKK2mut-MEK5: -5; MEKK3-MEK5 inh: 101

How did N#CC1(C#N)C(c2ccccc2)OC23CCCCC2C1(C#N)C(=N)O3 (configuration not stated) do in these assays?
MEKK2wt PB1 HTS: 104; MEKK3 PB1 HTS: 140*; VLA-4 inh: 0; MEKK2 mut-MEK5: -1; MEKK2wt confirm: 111; MEKK2mut-MEK5: 4; MEKK3-MEK5 inh: 110

Results for O=C(Nc1cccc2cccnc12)c1ccc(Cl)cc1Cl ?
MEKK2wt PB1 HTS: 90; MEKK3 PB1 HTS: 92; VLA-4 inh: 10; MEKK2 mut-MEK5: -5

How did N=c1n(CCN2CCOCC2)c2ccccc2n1CC(=O)c1cccc([N+](=O)[O-])c1 do in these assays?
MEKK2wt PB1 HTS: 22*[inhibitor]; MEKK3 PB1 HTS: 12*[inhibitor]; VLA-4 inh: 1; MEKK2 mut-MEK5: -19; MEKK2wt confirm: 109; MEKK2mut-MEK5: 9; MEKK3-MEK5 inh: 107

Results for CS/C(N)=N/N=C/c1c(O)ccc2ccccc12 ?
MEKK2wt PB1 HTS: 133; MEKK3 PB1 HTS: 133*; VLA-4 inh: 1; MEKK2 mut-MEK5: 29; MEKK2wt confirm: 100; MEKK2mut-MEK5: -4; MEKK3-MEK5 inh: 99

Results for COc1cccc(NC(=O)CN2C(=O)CSc3ccc(S(=O)(=O)N4CCCCC4)cc32)c1 ?
MEKK2wt PB1 HTS: 91; MEKK3 PB1 HTS: 91; VLA-4 inh: -3; MEKK2 mut-MEK5: 0

What do the screens show for `CCCOc1ccc(C2NC(=O)NC2=O)cc1` (configuration not stated)?
MEKK2wt PB1 HTS: 120; MEKK3 PB1 HTS: 123*; VLA-4 inh: -6; MEKK2 mut-MEK5: 8; MEKK2wt confirm: 108; MEKK2mut-MEK5: 3; MEKK3-MEK5 inh: 108

Screening data as filed in PubChem BioAssay.
